# Screening results (PubChem BioAssay)
# Pf growth 96h: Primary qHTS for delayed death inhibitors of the malarial parasite plastid, 96 hour incubation; P. falciparum luciferase reporter growth, 96 h; Potency, µM (top dose mostly 28.7 µM), inactives show at the top dose activity change, negative = inhibition, actives largely listed as inhibitors; hit rate 6.9% among 320,000; note: potency is the fitted concentration of half-maximal effect; % is set by controls: 0 for no effect and ±100 for the full control effect
#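 Erythrocytes infected with luciferase-expressing P. falciparum were dispensed at 2% hematocrit and 0.05% parasitemia (final), then incubated with compounds 96 hours at 37 C in 5% CO2. Luminescence after detection reagent addition reported growth.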
# Sm TGR block: qHTS Assay for the Inhibitors of Schistosoma Mansoni Peroxiredoxins | Potency, µM (top dose mostly 114 µM), inactives show at the top dose activity change, negative = inhibition, most hits filed as inhibitors | Schistosoma mansoni thioredoxin glutathione reductase (TGR), Q962Y6 | hit rate 3% among 360,000 | purified TGR, DTNB reduction, TNB absorbance 405 nm; note: potency is the fitted concentration of half-maximal effect; % is set by controls: 0 for no effect and ±100 for the full control effect; nearly all actives have a fitted effect of over 60% in size
#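 Kinetic colorimetric format: TGR-catalysed, NADPH-driven DTNB reduction monitored via TNB absorbance. Enzyme dispensed at 20 nM; compound exposure 15 min at room temperature before reaction start.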
# CHX counter: Cycloheximide Counterscreen for Small Molecule Inhibitors of Shiga Toxin; cell reporter, cycloheximide protein synthesis inhibition counterscreen; max response, %; hit rate 12% among 300,000; in the data active = max response mostly above about 13%, no sharp cut-off; inactive = mostly below about 14%; note: read at 38.3 µM for the half of the compounds with a filed dose; 0% is about no effect
# Pf growth 48h: Primary qHTS for delayed death inhibitors of the malarial parasite plastid, 48 hour incubation; P. falciparum luciferase growth in erythrocytes, 48 h; Potency, µM (highest dose often 28.7 µM), without a hit: at the highest dose activity change, negative = inhibition, hits mostly inhibitors; hit rate 5.9% among 310,000; AID 504832, 2011; note: potency is the fitted concentration of half-maximal effect; % is set by controls: 0 for no effect and ±100 for the full control effect
#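 Luminescence readout; reporter = integrated firefly luciferase in P. falciparum. RBC culture at 2% hematocrit, 0.1% parasitemia final, 37 C/5% CO2; decreased signal taken as growth inhibition.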
# Shiga inhibitor: A qHTS for Small Molecule Inhibitors of Shiga Toxin | hit rate 9.2% among 290,000 | inhibition, % at 38.7 µM | Vero cells, Shiga toxin protein synthesis inhibition reporter; in the data active = inhibition mostly above about 28%, no sharp cut-off; inactive = mostly below about 43%; note: 0% is about no effect
# NS1 inh: qHTS Assay for Inhibitors of Influenza NS1 Protein Function. Potency, µM (highest dose often 46.1 µM), without a hit: at the top dose activity, positive = more growth. hit rate 0.4% among 270,000. AID 2326, 2010; calls by dose curve; note: potency is the fitted concentration of half-maximal effect; actives are rising curves; nearly all actives have a fitted effect of over 50% in size
#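 In this qHTS, NS1 from influenza A is expressed in budding yeast, where it slows growth. Cells are switched from glucose to 2% galactose medium (pH 6.0, -URA), treated with compound, and growth recovery is read at OD600.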
# Active calls of the source: *; i = inactive; ? = inconclusive; . = no result shown; + = active, no number; ! = not active in a repeat; [ ] = remark or other dose. Sampled rows, rich in hits. Any-hit rate of the full collection: about 21%. Unless noted, calls come from the whole dose curve; as a rule, active = well fitted curve in the direction sought with a large enough effect; inconclusive = small, poorly fitted or top-dose-only effect, or another doubt; inactive = no such curve, though single readings can be large; an effect the other way counts as inactive or inconclusive.
SMILES,Pf growth 96h,Sm TGR block,CHX counter,Pf growth 48h,Shiga inhibitor,NS1 inh
CN(C)/C=C/C(=O)c1cnc(-c2ccccn2)s1,233%,-34%,36*,i,90*,.
COc1ccc(CCNC(=O)C2(c3cccs3)CCOCC2)cc1OC,.,11%,.,.,.,.
O=[N+]([O-])c1cc(CN2CCOCC2)c2cccnc2c1O,-16%,35µM*,10,4.1µM*,6,.
Cc1nc(C(F)(F)F)nc(Nc2ccc(N=Nc3ccccc3)cc2)c1C#N,20%,-10%,1,12%,-6,9%
Cc1ccnc(NS(=O)(=O)c2ccc(NC(=O)C3CC=CCC3C(=O)O)cc2)n1 (stereo not drawn),?,.,-4,-2%,1,2%
COc1cccc(N2CCN(C(=O)CCc3nnc4ccc(N5CCOCC5)nn34)CC2)c1,12µM*,?,-2,-3%,-6,22%
COC(=O)/C(=C/c1ccco1)NC(=O)c1ccco1,-8%,40µM*,-1,11%,-17,14%
CCC(C(=O)Nc1cccc(S(=O)(=O)N(C)c2ccccc2)c1)c1ccccc1 (stereo not drawn),?,1%,.,9.3µM*,.,.
C/C(=N/NC(=O)c1ccc(Br)s1)c1cccnc1,7.4µM*,2%,23*,39%,36,-8%
OC1(Cc2ccccc2)CCNCC1,15%,45µM*!,-1,12%,7,-1%
CCOc1ccc(OCC)c(NC(=O)c2cnn(-c3ccc(F)cc3)c2-n2cccc2)c1,.,-4%,.,.,.,.
CCn1nc2cc(C(=O)NCC34CC5CC(CC(C5)C3)C4)ccc2c1OC,23%,2%,5,12µM*,-7,-6%
CC(=O)N(C)c1ccc(N=Nc2c(C)[nH]n(C(N)=S)c2=O)cc1,43%,0%,39*,-3%,49*,.
c1ccc(C2C3=C(Nc4ncnn42)c2ccccc2CCC3)cc1 (stereo not drawn),5.2µM*,-2%,-1,-7%,-8,-17%
CCN(Cc1ccccc1)C(=O)c1ccc2c(=O)n3c(nc2c1)CCC3,3%,2%,.,-2%,.,.
COc1cc(C(=O)NCc2nnc(SCC(=O)N3CCCCCC3)o2)cc(OC)c1OC,-2%,-1%,1,-17%,-14,-1%
Cc1cc(C)c(NC(=S)N2CCN(c3ccc([N+](=O)[O-])cn3)CC2)cc1C,-8%,0%,3,.,-4,1%
Cc1ccc(NC(=O)c2nnn(-c3cc(C)cc(C)c3)c2N)cc1,35%,6%,38*,33%,130*,-57%
CCN(Cc1ccccc1)C(=O)CCNS(=O)(=O)c1cc(Br)cnc1N,37%,-1%,6,13µM*,-4,2%
CN(CC(=O)N1CCN(c2ccc(F)cc2)CC1)S(=O)(=O)c1ccc(F)cc1,?,15%,14,6%,33*,-4%
COc1cccc(C(=O)Nc2nc3c(s2)CCCC3)c1,.,6%,.,.,.,.
COc1ccc(S(=O)(=O)Nc2ccc(S(=O)(=O)Nc3nccs3)cc2)cc1,15%,-2%,-1,5.2µM*,1,-12%
COc1cc(NC(=O)Cn2c(=O)n(Cc3ccccc3OC)c(=O)c3cccnc32)cc(OC)c1,.,2%,.,.,.,.
O=C(c1ccc(-n2cncn2)c([N+](=O)[O-])c1)N1CCN(S(=O)(=O)c2ccc(Cl)cc2)CC1,4.7µM*,-21%,1,?,-10,-1%
CCC(C)NC(=O)C1c2ccccc2C(=O)N1Cc1ccc(F)cc1 (stereo not drawn),-15%,9%,13,.,-3,-1%
SMILES,Pf growth 96h,Sm TGR block,CHX counter,Pf growth 48h,Shiga inhibitor,NS1 inh
COc1cc(CN(C)Cc2cc(=O)oc3cc(C)c(Cl)cc23)ccc1OC(F)F,?,-3%,22,?,50*,-9%
CCOC(=O)c1oc2c(c1C)C(=O)CCC2,2%,-8%,9,8%,36,-15%
Cc1ccc(NC(=O)C(NC2CCCc3ccccc32)c2ccccc2)cc1Cl (stereo not drawn),?,-3%,26*,?,15,-21%
[O-][n+]1ccccc1SC/C=C/c1ccccc1,?,5%,25*,68%,96*,.
COc1ccc(-c2cn3c(n2)sc2cc(C(=O)NC(C)C45CC6CC(CC(C6)C4)C5)ccc23)cc1 (stereo not drawn),.,6%,.,.,.,.
CN1CCN(CC(=O)N2c3ccccc3Sc3cc4ccccc4cc32)CC1,.,.,.,.,.,-4%
Cc1ccc(-c2ccc(/C=N/NC(N)=S)o2)cc1,?,3%,28*,?,58*,-57%
COC(=O)c1ccc(CSc2nc3ccncc3n2Cc2ccc(F)cc2)cc1,.,7%,.,.,.,.
O=C(CN1CCCc2ccccc21)Nc1ccc(F)cc1[N+](=O)[O-],-28%,-1%,-4,-16%,-18,.
COc1ccccc1NC(=O)c1nc(S(=O)(=O)Cc2ccccc2)ncc1Cl,17%,10µM*,11,20%,34,7%
COCC[N+]1(C)CCCCC1,?,0%,-8,?,-5,.
Cc1cc(Nc2cccc(O)c2)c2cccc(Br)c2n1,.,2%,.,.,.,.
NC[C@@H](O)CSCc1ccc(Cl)cc1,.,.,.,.,.,-9%
CCCN(CCC)C(=O)Cn1c(=O)n(-c2ccc(CC)cc2)c(=O)c2c3c(sc21)CCC3,.,-6%,.,.,.,.
CCc1ccc2c(c1)NC(c1ccc(C)cc1)=NC(c1cccs1)=N2,.,-1%,.,.,.,.
COc1ccc(-n2c(SCC(=O)Nc3nccs3)nnc2-c2ccoc2C)cc1,?,-16%,-7,.,-12,-2%
CNC(=S)NNC(=O)c1ccc(=O)n(Cc2cccc(C(F)(F)F)c2)c1,16%,-5%,11,10%,-10,-1%
CCN(CC)S(=O)(=O)c1cc(NC(=O)c2ccc(Br)s2)ccc1C,15µM*,12%,64*,?,77*,12%
CN1CCN(c2nc(-c3cc4ccccc4o3)cs2)CC1,154%,-2%,48*,107%,85*,1%
Oc1oc(-c2ccco2)nc1C=Nc1cccc(Cl)c1,9%,-17%,27,-19%,48,-49%
COc1cccc(N2CCN(C(=O)C3Cc4ccccc4N3C(C)=O)CC2)c1 (stereo not drawn),.,-6%,.,.,.,.
CN(C)c1cc[n+](CC(O)C[n+]2ccc(N(C)C)cc2)cc1,4.7µM*,-4%,.,9.3µM*,.,.
Cc1cccc(C(=O)O/N=C/c2ccc(Br)cc2)c1,-4%,-2%,44*,36%,88*,.
